# Screens deposited in PubChem BioAssay by Sanford-Burnham Center for Chemical Genomics.
# TWEAK-Fn14 inh = blocks TWEAK-Fn14 interaction in a reporter cell assay | 360,000 compounds, 2% hits | TWEAK-stimulated Fn14 reporter cells, luciferase luminescence, 8 h | inhibition, % at 10 µM; in the data active = inhibition above about 50%
# KKLEB tox = reduces viability of KKLEB cystic fibrosis airway cells | KKLEB CF airway cells viability, ATPlite luminescence, overnight; stronger effect = lower value; cells stimulated with P. aeruginosa culture filtrate | activity change (cytotoxicity), % at 5 µM | 360,000 compounds, 0.36% hits;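 active = corrected activity change at or below -50% at 5 µM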
# Peg3 promoter = Peg3 promoter activity inhibition. HeLa PEG-Prom luciferase reporter, luminescence, overnight. inhibition, % at 20 µM. 360,000 compounds, 1.7% hits. AID 588405;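 active = inhibition of at least 50% at 20 µM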
# HIF-2a inh = inhibitors of HIF-2a; inhibition, % at 18.8 µM; 786-0 RCC cells HIF-2a reporter, luciferase luminescence, overnight; 360,000 compounds, 0.72% hits; AID 624352;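 active = inhibition of the luminescence signal of 40% or more relative to plate controls, in a single-dose primary screen at 18.75 µM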
# CF NFkB block = cystic fibrosis NF-kB activation inhibition. 360,000 compounds, 0.86% hits. AID 588850. inhibition, % at 5 µM. KKLEB NF-kB-GFP reporter, PAF-induced, GFP fluorescence overnight;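 active = at least 50% inhibition at 5 µM, scaled per plate between neutral and stimulator controls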;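 note: PAF is a Pseudomonas aeruginosa culture filtrate used as stimulus; plate controls were PAF-stimulated DMSO wells for no effect and unstimulated DMSO wells for full effect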
# TROY signal inh = blocks TROY-dependent signaling in reporter cells; Q293 LMP1-TROYcd NF-kB luciferase reporter, 4 h; inhibition, % at 10 µM; 360,000 compounds, 0.98% hits;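 active = compounds whose plate-normalised and pattern-corrected inhibition of the luciferase reporter signal at the single screening dose is 50% or more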
# The depositor's hits bear a star; / = no result shown; ! = not active in a repeat. An excerpt weighted towards active compounds, which were near 4% of everything screened.
SMILES,TWEAK-Fn14 inh,KKLEB tox,Peg3 promoter,HIF-2a inh,CF NFkB block,TROY signal inh
CN(C(=O)CC1C(=O)NCCN1Cc1cccc(F)c1F)C1CC(C)(C)NC(C)(C)C1 (stereo not given),6,6,8,1,1,7
COc1ccc(/C=C/C(=O)c2ccc3c4c(cccc24)CC3)cc1,-9,-42,25,-28,16,-20
CCCCCc1cc(=O)oc2c(C(CCN3CCCC(C)C3)c3cc(OC)c(OC)c(OC)c3)c(OC)cc(OC)c12 (stereo not given),-18,-10,101*,11,17,15
CCOC(=O)CCc1c(C)c2ccc(OCc3cc([N+](=O)[O-])ccc3OC)cc2oc1=O,4,-54*,0,18,3,23
Cc1cccc(Nc2nnc(SCC(=O)Nc3cccc(S(=O)(=O)N4CCCCC4)c3)s2)c1,60*,-16,-202,-200,10,12
CCOc1ccc(CCNC(=O)Cn2nc(C)c3c(C)n(-c4ccccc4)nc3c2=O)cc1OCC,-10,8,18,9,4,14
Cc1cccc(C)c1N1CCN(C(c2cc3ccccc3o2)c2nnnn2C(C)(C)C)CC1 (stereo not given),53*,/,/,-25,/,27
CN(C)CC(C)(C)CNS(=O)(=O)c1ccc(Cl)c(Cl)c1,1,10,9,15,-5,52*!
COc1ccccc1N1CCN(C(=S)Nc2cccc(C)c2)CC1,63*,6,-5,11,12,61*
O=C(O)c1cccc(NC(=S)NC(NC(=O)c2cccc([N+](=O)[O-])c2)C(Cl)(Cl)Cl)c1 (stereo not given),-6,-7,-6,-6,8,-4
COc1ccc2nc(Nc3nc(C)c(C(C)=O)s3)sc2c1,64*,4,-289,-266,-23,-3
Cc1ccc(CNC(=O)CN2C(=O)CSc3ccc(S(=O)(=O)N4CCC(C)CC4)cc32)cc1,8,5,21,1,4,0
CN(C)c1ccc(N2C(=NC(=O)c3ccccc3)SC3CS(=O)(=O)CC32)cc1 (stereo not given),0,-11,-14,-1,16,-2
O=C(Nc1cc(Cl)cc(Cl)c1)c1ccc(Cn2c(=O)[nH]c3ccsc3c2=O)cc1,-43,-50*,30,0,54*,-5
COc1ccccc1C(=O)NNC(=O)c1cccc(F)c1,67*,2,-88,-66,-13,8
COCCCNC(=O)c1ccc2c(=O)n(Cc3ccc(Cl)cc3)c(=S)[nH]c2c1,-29,-2,9,-5,-2,-32
CNc1ccccc1C(C)(C)c1cc(-c2ccc(F)cc2)no1,54*,-5,22,26,-6,31
Nc1nc2cc3c(cc2cc1C(=O)NCc1ccc(F)cc1)OCO3,39,/,/,-121,/,-19
CN(C)Cc1c(C(C)(C)O)[nH]c2ccc(C(F)(F)F)cc12,-15,6,-24,7,11,-4
O=C(NCc1ccccc1)c1ccccc1NC(=O)C1CCCCC1,1,-5,9,10,1,3
Cc1cccc(NC(=S)N=Nc2c(O)[nH]c3ccccc23)c1,83*,6,-19,-73,19,-46
COc1cc(NC(=O)CSc2ncnc3c2cnn3Cc2ccccc2)cc(OC)c1,62*,-14,21,21,18,31
O=C(Nc1cc(Cl)ccc1O)c1snnc1-c1ccccc1,9,-11,35,-3,28,55*
CNC1=C(N(C(C)=O)c2ccc(Br)cc2)C(=O)c2ccccc2C1=O,91*,-62*,102*,60*,76*,64*
O[C@H]1CN(CC2CCCCC2)[C@@H](c2ccc(Cl)cc2)C[C@@H]1n1cc(-c2ccc(F)cc2)nn1,50*,-1,35,-12,33,10
SMILES,TWEAK-Fn14 inh,KKLEB tox,Peg3 promoter,HIF-2a inh,CF NFkB block,TROY signal inh
COc1ccc(C(=O)Nc2cccc(/C=C/c3nc4ccccc4c(=O)[nH]3)c2)cc1,57*,-29,28,-51,48,27
COCCCNC(=O)/C(C#N)=C/c1cccc(NC(=O)c2ccccc2Cl)c1,13,-21,6,21,24,4
O=C1c2ccccc2C(=O)c2c(NCCCN(CCO)CCO)cccc21,-80,-15,59*,-6,-69,-28
O=C(Nc1ccccc1)Nc1cc(Cl)cc(Cl)c1,41,-45,-62,-158,48,51*
O=C1C=C(NCc2ccccc2)c2ccccc2C1=O,69*,6,17,19,30,25
O=C(Nc1ccc2c(c1)OCCO2)C1CC1c1ccccc1 (stereo not given),19,4,-227,-134,-14,-15
COc1ccc(-c2cc(=O)c3cc(OC)ccc3o2)cc1,65*,-51*,-85,-89,-13,7
CCOc1ccccc1OCCn1ncc2ccc(OC)c(OC)c2c1=O,-26,-4,-10,-28,-4,-6
O=C(Nc1ccc2nc3n(c(=O)c2c1)CCCCC3)C(=O)N1CCN(c2ccc(F)cc2)CC1,-1,5,12,11,-3,3
Cc1ccccc1NN1C(=O)C=CC1=O,18,-2,5,15,8,14
CCc1cccc(OCC(=O)Nc2ccc(C)c(S(=O)(=O)N3CCCCCC3)c2)c1,50*,-16,24,16,12,39
c1ccc2c(C[C@@H]3CNCCN3CC3CCCCC3)cccc2c1,-11,-3,94*,8,11,4
Cc1cc(C)n2nc(SC(C)C(=O)NC3CCCCC3C)nc2n1 (stereo not given),-4,4,17,3,-12,2
CCCCCCCCCCOC(=O)Cn1c(COc2ccccc2OC)[n+](C)c2ccccc21,67*,-54*,106*,42*,51*,61*
COC(=O)c1ccc(-n2c(C)ccc2-c2ccccc2)cc1,7,0,9,7,0,-28
CCN(CC)CCCN(Cc1cc2cc3c(cc2[nH]c1=O)OCCO3)C(=O)Nc1ccccc1,37,-1,7,5,-2,78*
COc1ccc(C(=O)Nc2nc3ccccc3c(=O)[nH]2)cc1,53*,26,-102,-129,-32,-25
OC[C@@H]1CN(Cc2ccco2)C[C@H](n2cnc3c(Nc4ccccc4)ncnc32)O1,5,-6,-16,-15,14,-3
CCN(CC)CCNC(=O)CCc1c(C)nc2c(c(C)nn2-c2ccc(C)c(C)c2)c1C,-16,-6,82*,1,8,-41
CC(C)N1CCc2c(sc(NC(=O)c3ccc4ccccc4c3)c2C(N)=O)C1,-98,-19,13,-114,-57,-25
CCN(CCNCC(O)COCc1ccc(Cl)cc1)c1cccc(C)c1 (stereo not given),-2,2,103*,6,-13,-13
CCCCc1cc(=O)oc2cc(OCC(=O)Nc3ccccn3)ccc12,2,0,-193,-154,-13,-3
COCCNc1nc(NCc2cccc(OC)c2)c2sc(-c3ccccc3)cc2n1,-10,-7,57*,-43,1,-54
COCCCN(C(=O)Cc1ccc(S(=O)(=O)N2CCOCC2)s1)c1c(N)n(Cc2ccccc2)c(=O)[nH]c1=O,-1,3,16,8,1,3
